Assay results: PubChem BioAssay AID1159580 (chemical genetic matrix, 2015)
Several values for one entry are separate records, joined by “and”; a condition that tells them apart may be missing. Identical values can stand only once. Screen size: about 5,500 compounds; about 2,000 (36%) were called active. Another 18% or so got no clear call; they are omitted. Cut-off read from the data, not from the text of the source: active = normalized growth mostly below about 0.91 (no sharp cut-off); inconclusive = no clear call, values can overlap the other calls; inactive = mostly above about 0.92. The list shows a part of the results.

Assay: chemical genetic growth profiling, strain panel (AID 1159580);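 note: tested at 20 µM; growth read once vehicle control cultures reached saturation at 30 °C; 1 = growth at the plate median or of vehicle wells; lower values mean less growth of the strain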
Conditions: S. cerevisiae deletion strains, growth OD

Measured: normalized growth

Cc1ccnc(NS(=O)(=O)c2ccc(N)cc2)n1
inactive: locus YAL013W, strain DEP1, hits give low values 1 | locus YAL021C, strain ccr4, hits give low values 0.971 | locus YAL026C, strain drs2, hits give low values 0.994 | locus YAL030W, strain snc1, hits give low values 0.999 | locus YBL061C, strain skt5, hits give low values 0.997 | locus YBR009C, strain hhf1, hits give low values 1.01 | locus YBR021W, strain FUR4, hits give low values 0.994 | locus YBR023C, strain chs3, hits give low values 0.998 | locus YBR171W, strain sec66, hits give low values 1.02 | locus YBR229C, strain ROT2, hits give low values 1 | locus YBR231C, strain swc5, hits give low values 1.01 | locus YBR279W, strain paf1, hits give low values 1.01 | locus YCL011C, strain gbp2, hits give low values 0.969 | locus YCL016C, strain dcc1, hits give low values 0.968 | locus YCL029C, strain bik1, hits give low values 1.02 | locus YCL061C, strain MRC1, hits give low values 1.01 | locus YCL069W, strain vba3, hits give low values 0.998 | locus YCR088W, strain abp1, hits give low values 1 | locus YDL005C, strain med2, hits give low values 1 | locus YDL035C, strain GPR1, hits give low values 1.01 | locus YDL040C, strain nat1, hits give low values 0.999 | locus YDL074C, strain BRE1, hits give low values 0.978 | locus YDL101C, strain DUN1, hits give low values 1.01 | locus YDL134C, strain PPH21, hits give low values 1.01 | locus YDL185W, strain tfp1, hits give low values 0.967 | locus YDL192W, strain arf1, hits give low values 1.02 | locus YDR001C, strain nth1, hits give low values 0.999 | locus YDR069C, strain doa4, hits give low values 1.02 | locus YDR101C, strain arx1, hits give low values 1.01 | locus YDR137W, strain rgp1, hits give low values 1.03 | locus YDR150W, strain NUM1, hits give low values 1 | locus YDR159W, strain sac3, hits give low values 0.968 | locus YDR162C, strain NBP2, hits give low values 1 | locus YDR195W, strain ref2 1 | locus YDR297W, strain sur2, hits give low values 1.01 | locus YDR318W, strain mcm21, hits give low values 1.02 | locus YDR334W, strain swr1, hits give low values 0.995 | locus YDR335W, strain msn5, hits give low values 0.986 | locus YDR388W, hits give low values 1.01 | locus YDR392W, strain spt3, hits give low values 0.887 | locus YDR502C, strain sam2, hits give low values 1.01 | locus YEL003W, strain gim4, hits give low values 1.02 | locus YEL037C, strain rad23, hits give low values 1.01 | locus YEL061C, strain CIN8 (second series), hits give low values 1 | locus YEL061C, strain CIN8, hits give low values 1 | locus YER015W, strain faa2, hits give low values 0.992 | locus YER016W, strain bim1, hits give low values 1.01 | locus YER110C, hits give low values 1.02 | locus YER111C, strain swi4, hits give low values 0.998 | locus YER155C, strain BEM2 (second series), hits give low values 1.02 | locus YER155C, strain BEM2, hits give low values 1 | locus YER167W, strain BCK2, hits give low values 1.01 | locus YFR010W, strain ubp6, hits give low values 1.02 | locus YGL078C, strain dbp3, hits give low values 1.01 | locus YGL086W, strain mad1, hits give low values 1.01 | locus YGL167C, strain pmr1, hits give low values 0.992 | locus YGL173C, strain kem1, hits give low values 1.02 | locus YGL227W, strain vid30, hits give low values 0.999 | locus YGL240W, strain doc1, hits give low values 1.03 | locus YGL248W, strain PDE1, hits give low values 0.998 | locus YGL253W, strain hxk2, hits give low values 0.996 | locus YGR078C, strain PAC10, hits give low values 0.971 | locus YGR135W, strain pre9, hits give low values 1.01 | locus YGR229C, strain SMI1, hits give low values 0.97 | locus YGR252W, strain gcn5, hits give low values 0.984 | locus YHR013C, strain ard1, hits give low values 0.987 | locus YHR027C, strain rpn1, hits give low values 0.999 | locus YHR030C, strain SLT2, hits give low values 1 and 0.973 | locus YHR079C, strain IRE1 (second series), hits give low values 1.01 | locus YHR079C, strain IRE1, hits give low values 0.973 | locus YHR094C, strain hxt1, hits give low values 1.01 | locus YHR129C, strain ARP1, hits give low values 1.01 | locus YHR142W, strain chs7, hits give low values 1 | locus YHR200W, strain rpn10, hits give low values 1.01 | locus YIL066C, strain RNR3, hits give low values 1.01 | locus YIL073C, strain SPO22, hits give low values 1.02 | locus YIL125W, strain kgd1, hits give low values 1 | locus YIR030C, strain dcg1, hits give low values 1.02 | locus YJL092W, strain hpr5, hits give low values 1 | locus YJL095W, strain BCK1 (second series), hits give low values 1 | locus YJL095W, strain BCK1, hits give low values 1.01 and 0.972 | locus YJL115W, strain asf1, hits give low values 0.992 | locus YJL129C, strain trk1, hits give low values 0.996 | locus YJL134W, strain LCB3, hits give low values 1 | locus YJL154C, strain vps35, hits give low values 1.01 | locus YJL164C, strain tpk1, hits give low values 0.968 | locus YJL166W, strain qcr8, hits give low values 1.02 | locus YJL168C, strain set2, hits give low values 1.01 | locus YJL187C, strain SWE1 (second series), hits give low values 1.01 | locus YJR043C, strain POL32, hits give low values 1.01 | locus YJR066W, strain TOR1, hits give low values 0.937
